The record followed here is PubChem BioAssay.

Active and inactive are the calls of the source.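 Rule for the calls, unless noted: active = inhibition of the reporter signal at or above 50%; inactive = inhibition below 50%.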

A short description of test [1]: inhibitors of TNFa-induced NFkB p65 translocation, primary screen, imaging, HUVEC, MLSMR starter and 10KST1 sets (AID 438;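 active = inhibition above 20% together with a positive visual image hit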;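 note: compound added about 3h40 before a 20 min TNFalpha stimulation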;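 for inhibition: signal is the nuclear over cytoplasmic p65 intensity ratio per well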). The following applies: HUVEC TNFa-induced p65 nuclear translocation; cell count: measured here: nuclei count (cytotoxicity indicator), at 2.08 µM; inhibition: at 2 µM, stronger effect = higher value, 0% TNFa-plus-vehicle, 100% no-TNFa wells.
Test [2] in a line: inhibitors of mutant huntingtin aggregation, primary screen, imaging, exon1htt(103Q)mCFP cells, high-content imaging (AID 483;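 active = visual image review flags a hit and inhibition of aggregation exceeds 20%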;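 note: compound exposure lasted 3 days before fixation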;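 for nuclei count: percent of the per-plate median nuclei count of sample wells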). Conditions: exon1htt(103Q)mCFP cell line, aggregate imaging, at 2 µM; inhibition of aggregation: stronger effect = higher value; nuclei count: measured here: cell count, toxicity.
Test [3] in a line: inhibitors of E-selectin induction by TNFa, primary screen, imaging, HUVEC, immunofluorescence, MLSMR starter and 10KST1 sets (AID 487;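 active = visually confirmed hit in the image check and inhibition above 20%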;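 for inhibition: signal is fraction of cell area covered by stained E-selectin grains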;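 for nuclei count: 100% = median nuclei count of all wells on the same plate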). Conditions: HUVEC TNFalpha-induced E-selectin immunofluorescence imaging, at 2 µM; inhibition: stronger effect = higher value; nuclei count: measured here: cell number, toxicity.
Test [4] addresses Voltage-gated potassium channel subunit beta-2 (Rattus norvegicus) (UniProt P62483). The test is described as follows: KvBeta enzyme negative modulators, primary screen, biochemical, NADPH fluorescence (AID 622;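 active = fluorescence slope higher than the sample average by over 3 SD, cut at about -0.22 in these data, passing the limit was not always enough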;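 note: slope of raw intensity against log time taken from 70 to 1610 s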). Conditions: recombinant KvBeta, 4-cyanobenzaldehyde reduction, at 10 µM, stronger effect = higher value.
For test [5] the target is unchanged. The test is described as follows: KvBeta positive modulators, primary screen, biochemical, NADPH fluorescence (AID 623;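 active = NADPH fluorescence slope more negative than the mean of all samples by about 3 SD, 99.7% confidence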;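 note: fluorescence intensity change per second fitted from 20 to 320 s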). Conditions: Recombinant KvBeta, NADPH fluorescence decrease slope, 10 min; at 10 µM; stronger effect = lower value.
Test [6] has as its target Alpha-2C adrenergic receptor (Homo sapiens) (UniProt P18825). The test is described as follows: modulators of alpha2C/GIRK thallium flux, primary screen, cell-based, HEK293 alpha2C/GIRK1/2 (AID 624;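 active = fluorescence slope after compound addition differing from the mean of all screened samples at 99.7% confidence, in either direction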;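 note: slope of fluorescence ratio to pre-addition baseline per second over 15 to 24 s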). The following applies: thallium flux BTC fluorescence, at 10 µM, actives lie on both sides.
A short description of test [7]: inhibitors of Sendai virus-induced IRF3 signaling, primary screen, TLR/RLR signaling modifier project, cell-based, Sendai virus stimulus, luciferase, 10K MLSCN set (AID 602276;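 active = inhibition at or above 50% at 10 µM; inactive = inhibition below 50%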;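 note: firefly luciferase from ISG56 promoter only with Renilla not read in this screen; 0% = Sendai virus plus DMSO and 100% = medium plus DMSO without virus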). Conditions: HEK293 RL24 IRF3 luciferase reporter, at 10 µM, stronger effect = higher value. In general terms: In a reporter assay the amount or activity of a reporter protein is the signal.
A short description of test [8]: inhibitors of poly I:C-induced TLR3 signaling, primary screen, cell-based, poly I:C stimulus, luciferase, 10K MLSCN set (AID 602277). The following applies: HEK293-TLR3 RL24 IRF3 luciferase reporter, at 10 µM, stronger effect = higher value.

Voltage-gated potassium channel subunit beta-2 (Rattus norvegicus), sequence (P62483 whole entry, looked up): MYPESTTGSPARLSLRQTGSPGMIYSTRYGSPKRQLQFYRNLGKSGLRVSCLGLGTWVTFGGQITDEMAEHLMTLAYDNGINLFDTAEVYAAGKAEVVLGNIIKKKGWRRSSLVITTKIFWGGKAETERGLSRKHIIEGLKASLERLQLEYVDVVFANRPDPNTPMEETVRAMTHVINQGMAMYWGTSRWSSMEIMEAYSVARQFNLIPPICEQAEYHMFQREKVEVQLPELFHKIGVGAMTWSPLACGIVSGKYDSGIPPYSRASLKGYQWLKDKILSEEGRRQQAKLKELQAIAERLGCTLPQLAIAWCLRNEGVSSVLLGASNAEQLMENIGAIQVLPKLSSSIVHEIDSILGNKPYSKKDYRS
Alpha-2C adrenergic receptor (Homo sapiens), sequence (P18825 whole entry, looked up): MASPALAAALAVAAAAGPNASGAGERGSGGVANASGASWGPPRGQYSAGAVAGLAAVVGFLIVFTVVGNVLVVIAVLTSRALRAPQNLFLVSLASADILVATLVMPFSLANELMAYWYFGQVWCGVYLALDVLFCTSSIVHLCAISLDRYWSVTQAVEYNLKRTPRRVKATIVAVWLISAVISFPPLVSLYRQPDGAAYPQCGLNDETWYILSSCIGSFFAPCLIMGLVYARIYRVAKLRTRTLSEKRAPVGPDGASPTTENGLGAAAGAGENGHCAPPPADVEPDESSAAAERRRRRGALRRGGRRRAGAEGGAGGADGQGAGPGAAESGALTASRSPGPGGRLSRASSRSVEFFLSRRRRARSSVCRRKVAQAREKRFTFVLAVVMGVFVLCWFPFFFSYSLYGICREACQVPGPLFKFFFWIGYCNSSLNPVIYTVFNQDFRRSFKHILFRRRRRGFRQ

As usually defined, the inhibition is the relative decrease from the control value, in per cent. In the case of `O=C(CC1Oc2ccccc2NC1=O)NCCCN1CCOCC1` (centres undefined), the cell count in test [1] was 620. The inhibition in test [1] is 6.1% (inactive); in test [3], 24.8% (inactive); in test [7], 8.81% (inactive); in test [8], 38.3% (inactive). Moreover, the inhibition of aggregation in test [2] is -1.6% (inactive). Besides, the values for the nuclei count in test [2] and in test [3] were 112% and 100%, respectively. In addition, in test [4], the fluorescence slope is -0.56 (inactive). For the same molecule, the NADPH fluorescence slope in test [5] is -1.9e-05 (inactive). Moreover, the slope in test [6] was 0.00542 (inactive).

For the molecule `CC(CC(=O)NCc1ccccc1)C1CCCO1` (centres undefined), in test [1], the cell count stood at 439. Also, the inhibition in test [1] was -2% (inactive); in test [3], -112% (inactive); in test [7] it was -2.84% (inactive); in test [8], -9.76% (inactive). Further, the inhibition of aggregation in test [2] was 20.9% (inactive). Besides, the nuclei count stood at 92.2% in test [2] and 114% in test [3]. Moreover, the fluorescence slope in test [4] was -0.463 (inactive). The NADPH fluorescence slope in test [5] is -3.8e-06 (inactive). Further, in test [6], the slope is 0.0065 (inactive).

For `CCOC(=O)Cn1ncc(-c2ccccc2)c1N`, the cell count in test [1] came to 582. For the same molecule, the inhibition in test [1] was -0.5% (inactive); in test [3] it was -51.5% (inactive); in test [7], -14.7% (inactive); in test [8] it was -27.5% (inactive). In addition, in test [2], the inhibition of aggregation is -6.8% (inactive). For the same molecule, the nuclei count in test [2] came to 67.2%; in test [3], 96.2%. Further, in test [4], the fluorescence slope was -0.48 (inactive). Moreover, the NADPH fluorescence slope in test [5] was 2.4e-05 (inactive). Also, in test [6], the slope is 0.0046 (inactive).

On to `CCOc1ccc2cc(C#N)c(SCC(=O)N3CCC(C)CC3)nc2c1`, for which the cell count in test [1] was determined as 447. Moreover, the inhibition in test [1] was 0.5% (inactive); in test [3] it was -92.8% (inactive); in test [7] it was 18.2% (inactive); in test [8], 7.14% (inactive). The inhibition of aggregation in test [2] was 6% (inactive). For the same molecule, the nuclei count is 107% in test [2] and 138% in test [3]. For the same molecule, the fluorescence slope in test [4] was -0.242 (inactive). For the same molecule, in test [5], the NADPH fluorescence slope is 2.6e-06 (inactive). In addition, the slope in test [6] is 0.00566 (inactive).

As to `CC(=O)Nc1ccc(S(=O)(=O)N(C2=NCC(C)S2)c2ccccc2)cc1` (centres undefined), the cell count in test [1] was found to be 594. Besides, the inhibition was 5.4% (inactive) in test [1], -9.1% (inactive) in test [3], 11.6% (inactive) in test [7] and 11.1% (inactive) in test [8]. Besides, in test [2], the inhibition of aggregation is -4.5% (inactive). The nuclei count came to 95.5% in test [2] and 109% in test [3]. The fluorescence slope in test [4] is -0.496 (inactive). Moreover, the NADPH fluorescence slope in test [5] is -1.6e-05 (inactive). In addition, the slope in test [6] was 0.00617 (inactive).

On to `COC(=O)Cn1c(CCS(=O)(=O)c2ccc(C)cc2)nc2ccccc21`, for which the cell count in test [1] was 503. Moreover, the inhibition in test [1] is -41.8% (inactive); in test [3], -69.5% (inactive); in test [7], 17.1% (inactive); in test [8], 28.4% (inactive). Moreover, the inhibition of aggregation in test [2] was 6.7% (inactive). Besides, the nuclei count in test [2] was found to be 57.3%; in test [3], 105%. For the same molecule, the fluorescence slope in test [4] is -0.498 (inactive). Besides, in test [5], the NADPH fluorescence slope is -2.9e-05 (inactive). Besides, the slope in test [6] is 0.00565 (inactive).

Take `Cc1cc(NC(=O)C23CCC(C)(C(=O)O2)C3(C)C)no1` (centres undefined): the cell count in test [1] is 406. In addition, the inhibition in test [1] was 4% (inactive); in test [3], -22.3% (inactive); in test [7] it was 4.18% (inactive); in test [8], 10.3% (inactive). In addition, the inhibition of aggregation in test [2] was 14.4% (inactive). The nuclei count in test [2] is 80.2%; in test [3], 111%. Moreover, the fluorescence slope in test [4] was -0.612 (inactive). Also, in test [5], the NADPH fluorescence slope was -1.5e-06 (inactive). Also, the slope in test [6] is 0.00569 (inactive).

As to `CC(=O)N1CCN(c2ccc(NC(=O)c3ccc(C(C)(C)C)cc3)cc2)CC1`, the cell count in test [1] came out at 816. The inhibition in test [1] was 7.3% (inactive); in test [3], -186% (inactive); in test [7], -19.2% (inactive); in test [8], -42.5% (inactive). Besides, the inhibition of aggregation in test [2] was -7.5% (inactive). In addition, the nuclei count in test [2] is 97.8%; in test [3], 135%. For the same molecule, the fluorescence slope in test [4] is -0.494 (inactive). Also, in test [5], the NADPH fluorescence slope is -4e-05 (inactive). Also, the slope in test [6] was 0.00554 (inactive).

For `CNC(=O)CSc1nnc(-c2cccc(S(=O)(=O)N3CCOCC3)c2)n1-c1ccc(F)cc1`, the cell count in test [1] worked out at 474. The inhibition in test [1] was 7.2% (inactive); in test [3], -18.5% (inactive); in test [7], 6.45% (inactive); in test [8], 26% (inactive). For the same molecule, the inhibition of aggregation in test [2] was 13.2% (inactive). Also, the nuclei count in test [2] came to 104%; in test [3] it was 106%. For the same molecule, the fluorescence slope in test [4] is -0.376 (inactive). Further, the NADPH fluorescence slope in test [5] was -6.4e-05 (inactive). In addition, in test [6], the slope is 0.00569 (inactive).

For the molecule `CC1CCCCC1NC(=O)Cn1ncc2ccccc21` (centres undefined), in test [1], the cell count was 827. The inhibition was -6.9% (inactive) in test [1], -81.1% (inactive) in test [3], 11.9% (inactive) in test [7] and 34.8% (inactive) in test [8]. For the same molecule, the inhibition of aggregation in test [2] is 10.9% (inactive). Also, the nuclei count is 94% in test [2] and 123% in test [3]. Moreover, the fluorescence slope in test [4] was -0.555 (inactive). The NADPH fluorescence slope in test [5] was -4.8e-05 (inactive). The slope in test [6] was 0.00699 (inactive).

On to `COC(=O)C1=C(C)NC(C)=C(C(=O)OC)C1C(=O)OC1CCCCC1=O` (centres undefined), for which, in test [1], the cell count was found to be 487. Also, the inhibition in test [1] is 8.7% (inactive); in test [3], 61.1% (active); in test [7], 1.65% (inactive); in test [8], 27.7% (inactive). In test [2], the inhibition of aggregation was 32.7% (inactive). Further, the nuclei count was 87.8% in test [2] and 80.2% in test [3]. Moreover, in test [4], the fluorescence slope was -0.425 (inactive). In test [5], the NADPH fluorescence slope is -3.3e-06 (inactive). Moreover, the slope in test [6] is 0.00528 (inactive).

Turning to `COc1ccc(S(=O)(=O)N(C)CC(=O)N2CCCCC2)cc1Cl`, the cell count in test [1] turned out to be 173. Further, the inhibition is -15.7% (inactive) in test [1], -2.3% (inactive) in test [3], 13.8% (inactive) in test [7] and 15% (inactive) in test [8]. The inhibition of aggregation in test [2] was 4.2% (inactive). Besides, the nuclei count worked out at 94.8% in test [2] and 87% in test [3]. The fluorescence slope in test [4] was -0.492 (inactive). In test [5], the NADPH fluorescence slope is -2.5e-05 (inactive). Further, the slope in test [6] is 0.00667 (inactive).

In the case of `Nc1c(N2CCCCC2)c(=O)[nH]c(=O)n1-c1ccccc1`, the cell count in test [1] came to 751. Besides, the inhibition is 2.4% (inactive) in test [1], -0.1% (inactive) in test [3], -4.05% (inactive) in test [7] and -5.22% (inactive) in test [8]. Also, the inhibition of aggregation in test [2] is 3% (inactive). Further, the nuclei count in test [2] stood at 106%; in test [3] it was 109%. Moreover, in test [4], the fluorescence slope is -0.456 (inactive). In test [5], the NADPH fluorescence slope is 4.1e-05 (inactive). For the same molecule, the slope in test [6] is 0.00376 (inactive).

Regarding `Cc1sc2ncnc(SCC(=O)N3CCCC3)c2c1C`, the cell count in test [1] was determined as 369. The inhibition is 3.5% (inactive) in test [1], -32.3% (inactive) in test [3], 8.17% (inactive) in test [7] and 6.41% (inactive) in test [8]. Moreover, in test [2], the inhibition of aggregation was -6.6% (inactive). Besides, the results for the nuclei count in test [2] and in test [3] were 112% and 108%, respectively. The fluorescence slope in test [4] is -0.433 (inactive). In test [5], the NADPH fluorescence slope is -0.000107 (inactive). In addition, in test [6], the slope is 0.00701 (inactive).
